# Laboratory results from publication PMC7862700, “An all-to-all approach to the identification of sequence-specific readers for epigenetic DNA modifications on cytosine”.
# Tests used:
# Assay in all cases: DAPPL (digital affinity profiling via proximity ligation, sequencing); 10 mM Tris-HCl pH 7.5, 50 mM NaCl, 1 mM DTT, 4% glycerol, room temperature, 30 min; GST-TFs on glutathione beads, 16-mer random dsDNA library, 0.1% formaldehyde crosslink after washing; high values mean tight binding
# Conditions in all cases: protein: recombinant; tags: N-terminal GST; dsDNA, one strand shown
# ELK1 = molecular target: T1, ELK1 (Homo sapiens, UniProt P19419 1-428)
# T1 sequence: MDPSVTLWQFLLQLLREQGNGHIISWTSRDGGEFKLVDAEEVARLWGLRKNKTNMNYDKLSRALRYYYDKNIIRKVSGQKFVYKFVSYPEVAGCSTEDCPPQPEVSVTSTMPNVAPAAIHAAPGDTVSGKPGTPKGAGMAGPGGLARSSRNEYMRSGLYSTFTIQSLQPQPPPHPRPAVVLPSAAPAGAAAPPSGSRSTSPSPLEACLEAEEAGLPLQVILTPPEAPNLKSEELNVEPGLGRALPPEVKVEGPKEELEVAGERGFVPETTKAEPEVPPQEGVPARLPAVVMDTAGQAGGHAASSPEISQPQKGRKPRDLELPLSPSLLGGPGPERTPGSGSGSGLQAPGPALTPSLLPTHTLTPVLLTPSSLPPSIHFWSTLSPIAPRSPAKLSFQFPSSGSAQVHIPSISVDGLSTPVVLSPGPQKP
# Procedure, shortened: (§1)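 Human transcription factors fused to GST were expressed in yeast, captured on glutathione beads, given DNA barcodes and pooled with a GST-only negative control. Pools were incubated with 200 nmole of a 16-mer random double-stranded DNA library in Tris/NaCl/DTT/glycerol buffer at room temperature for 30 min. They were then washed, crosslinked with 0.1% formaldehyde, proximity-ligated (BsaI/T4 ligase, 1 h, 37 °C), PCR-amplified and sequenced on an Illumina NextSeq500. Binding signal is each 6-mer's read frequency for a factor divided by its frequency for the GST control.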
# ERG = molecular target: T2, ERG (Homo sapiens, UniProt P11308 1-479)
# T2 sequence: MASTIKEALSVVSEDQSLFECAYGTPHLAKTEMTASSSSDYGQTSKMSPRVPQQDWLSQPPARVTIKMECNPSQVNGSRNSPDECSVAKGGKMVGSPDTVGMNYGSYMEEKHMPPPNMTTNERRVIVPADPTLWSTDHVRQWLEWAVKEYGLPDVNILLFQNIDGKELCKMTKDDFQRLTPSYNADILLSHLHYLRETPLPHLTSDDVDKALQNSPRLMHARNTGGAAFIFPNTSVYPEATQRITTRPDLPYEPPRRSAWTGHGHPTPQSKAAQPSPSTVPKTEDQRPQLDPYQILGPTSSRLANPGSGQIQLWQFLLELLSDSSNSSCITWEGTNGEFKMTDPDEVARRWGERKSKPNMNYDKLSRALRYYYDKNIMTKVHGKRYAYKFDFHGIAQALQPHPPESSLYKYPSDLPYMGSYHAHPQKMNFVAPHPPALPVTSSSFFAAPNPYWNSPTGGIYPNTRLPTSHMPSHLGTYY
# Procedure, shortened: as §1
# ELF1 = ELF1 (Homo sapiens, UniProt P32519 1-619)
# Sequence of ELF1 (P32519 whole entry): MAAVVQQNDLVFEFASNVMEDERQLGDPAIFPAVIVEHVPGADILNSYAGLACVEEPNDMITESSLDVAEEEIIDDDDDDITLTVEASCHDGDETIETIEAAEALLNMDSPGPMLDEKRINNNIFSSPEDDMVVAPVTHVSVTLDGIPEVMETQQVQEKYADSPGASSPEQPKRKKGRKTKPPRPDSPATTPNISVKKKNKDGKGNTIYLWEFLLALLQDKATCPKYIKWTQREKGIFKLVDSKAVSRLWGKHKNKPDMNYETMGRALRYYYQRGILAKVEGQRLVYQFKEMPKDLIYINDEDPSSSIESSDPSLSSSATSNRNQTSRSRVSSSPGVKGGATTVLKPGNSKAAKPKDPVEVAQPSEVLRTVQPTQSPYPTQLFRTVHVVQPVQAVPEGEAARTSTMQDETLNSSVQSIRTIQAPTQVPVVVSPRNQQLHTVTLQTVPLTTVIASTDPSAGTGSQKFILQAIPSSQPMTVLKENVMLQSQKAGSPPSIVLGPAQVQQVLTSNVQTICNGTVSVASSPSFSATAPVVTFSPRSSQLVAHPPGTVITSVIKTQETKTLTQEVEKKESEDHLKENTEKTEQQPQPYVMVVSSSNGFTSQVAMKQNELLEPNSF
# Procedure, shortened: as §1
# EHF = molecular target: T3, EHF (Homo sapiens, UniProt Q9NZC4 1-300)
# T3 sequence: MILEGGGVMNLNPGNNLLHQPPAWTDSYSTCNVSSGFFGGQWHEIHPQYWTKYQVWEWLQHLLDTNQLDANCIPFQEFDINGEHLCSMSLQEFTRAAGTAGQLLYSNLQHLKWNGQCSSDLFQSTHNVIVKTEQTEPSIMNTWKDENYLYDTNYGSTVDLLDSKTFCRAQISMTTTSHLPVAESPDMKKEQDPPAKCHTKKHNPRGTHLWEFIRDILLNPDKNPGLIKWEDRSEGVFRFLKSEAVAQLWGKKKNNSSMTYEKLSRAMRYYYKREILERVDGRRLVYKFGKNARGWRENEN
# Procedure, shortened: as §1
# SPIB = SPIB (Homo sapiens, UniProt Q01892 1-262)
# Sequence of SPIB (Q01892 whole entry): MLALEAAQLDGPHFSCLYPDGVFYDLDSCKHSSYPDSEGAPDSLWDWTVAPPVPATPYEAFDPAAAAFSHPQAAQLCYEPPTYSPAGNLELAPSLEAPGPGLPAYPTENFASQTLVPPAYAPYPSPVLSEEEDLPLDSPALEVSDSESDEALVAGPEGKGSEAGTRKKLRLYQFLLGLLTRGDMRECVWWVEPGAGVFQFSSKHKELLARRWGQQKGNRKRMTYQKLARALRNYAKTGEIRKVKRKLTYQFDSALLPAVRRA
# Procedure, shortened: as §1
# FEV = molecular target: T4, FEV (Homo sapiens, UniProt Q99581 1-238)
# T4 sequence: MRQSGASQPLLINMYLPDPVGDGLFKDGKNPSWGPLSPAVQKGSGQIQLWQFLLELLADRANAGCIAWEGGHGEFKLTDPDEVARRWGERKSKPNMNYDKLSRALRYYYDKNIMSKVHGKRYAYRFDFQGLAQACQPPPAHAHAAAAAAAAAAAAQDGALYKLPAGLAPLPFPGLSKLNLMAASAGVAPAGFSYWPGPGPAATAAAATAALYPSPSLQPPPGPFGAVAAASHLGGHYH
# Procedure, shortened: as §1
# ETV5 = ETV5 (Homo sapiens, UniProt P41161 1-510)
# Sequence of ETV5 (P41161 whole entry): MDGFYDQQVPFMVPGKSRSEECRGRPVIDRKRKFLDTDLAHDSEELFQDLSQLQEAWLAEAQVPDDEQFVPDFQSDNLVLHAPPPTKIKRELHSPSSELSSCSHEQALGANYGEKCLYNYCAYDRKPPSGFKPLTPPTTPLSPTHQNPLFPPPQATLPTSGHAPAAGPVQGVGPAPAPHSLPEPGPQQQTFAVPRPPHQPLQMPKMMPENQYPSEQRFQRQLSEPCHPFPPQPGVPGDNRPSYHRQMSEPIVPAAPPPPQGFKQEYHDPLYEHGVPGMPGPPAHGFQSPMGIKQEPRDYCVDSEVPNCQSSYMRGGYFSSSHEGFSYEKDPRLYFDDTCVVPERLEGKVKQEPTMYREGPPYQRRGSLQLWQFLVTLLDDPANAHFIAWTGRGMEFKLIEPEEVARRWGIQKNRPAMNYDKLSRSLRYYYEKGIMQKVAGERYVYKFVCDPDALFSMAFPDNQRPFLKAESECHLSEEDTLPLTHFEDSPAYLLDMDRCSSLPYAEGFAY
# Procedure, shortened: as §1
# ELF4 = ELF4 (Homo sapiens, UniProt Q99607 1-663)
# Sequence of ELF4 (Q99607 whole entry): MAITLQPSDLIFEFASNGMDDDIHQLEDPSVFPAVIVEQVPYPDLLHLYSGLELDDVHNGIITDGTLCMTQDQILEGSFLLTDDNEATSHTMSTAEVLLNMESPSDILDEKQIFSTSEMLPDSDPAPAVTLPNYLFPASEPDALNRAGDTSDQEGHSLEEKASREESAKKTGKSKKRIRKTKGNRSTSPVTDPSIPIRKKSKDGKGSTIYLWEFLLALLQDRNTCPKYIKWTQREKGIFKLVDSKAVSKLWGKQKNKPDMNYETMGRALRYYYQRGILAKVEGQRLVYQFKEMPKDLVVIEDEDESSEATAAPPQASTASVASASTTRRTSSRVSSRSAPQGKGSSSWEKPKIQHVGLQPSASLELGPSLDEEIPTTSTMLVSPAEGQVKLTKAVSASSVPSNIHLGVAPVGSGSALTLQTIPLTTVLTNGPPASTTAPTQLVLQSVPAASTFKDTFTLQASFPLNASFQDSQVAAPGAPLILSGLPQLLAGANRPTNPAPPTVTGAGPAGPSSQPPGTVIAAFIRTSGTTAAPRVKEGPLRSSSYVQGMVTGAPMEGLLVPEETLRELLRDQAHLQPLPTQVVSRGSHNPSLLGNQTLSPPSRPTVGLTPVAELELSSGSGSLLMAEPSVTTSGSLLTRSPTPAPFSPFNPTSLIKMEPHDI
# Procedure, shortened: as §1
# ELK4 = molecular target: T5, ELK4 (Homo sapiens, UniProt P28324-2 1-405)
# T5 sequence: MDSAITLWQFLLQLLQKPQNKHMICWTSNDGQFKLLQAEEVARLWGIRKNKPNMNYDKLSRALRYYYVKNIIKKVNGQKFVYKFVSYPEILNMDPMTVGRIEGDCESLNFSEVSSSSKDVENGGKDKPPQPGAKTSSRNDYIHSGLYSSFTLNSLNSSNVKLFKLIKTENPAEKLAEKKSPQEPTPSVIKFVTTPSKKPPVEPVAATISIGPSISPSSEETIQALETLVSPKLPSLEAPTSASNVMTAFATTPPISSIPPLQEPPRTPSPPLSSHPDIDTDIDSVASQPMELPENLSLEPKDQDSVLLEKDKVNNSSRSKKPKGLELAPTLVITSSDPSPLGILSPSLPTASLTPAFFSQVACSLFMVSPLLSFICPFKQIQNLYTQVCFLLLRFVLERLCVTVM
# Procedure, shortened: as §1
# ETV1 = ETV1 (Homo sapiens, UniProt P50549 1-477)
# Sequence of ETV1 (P50549 whole entry): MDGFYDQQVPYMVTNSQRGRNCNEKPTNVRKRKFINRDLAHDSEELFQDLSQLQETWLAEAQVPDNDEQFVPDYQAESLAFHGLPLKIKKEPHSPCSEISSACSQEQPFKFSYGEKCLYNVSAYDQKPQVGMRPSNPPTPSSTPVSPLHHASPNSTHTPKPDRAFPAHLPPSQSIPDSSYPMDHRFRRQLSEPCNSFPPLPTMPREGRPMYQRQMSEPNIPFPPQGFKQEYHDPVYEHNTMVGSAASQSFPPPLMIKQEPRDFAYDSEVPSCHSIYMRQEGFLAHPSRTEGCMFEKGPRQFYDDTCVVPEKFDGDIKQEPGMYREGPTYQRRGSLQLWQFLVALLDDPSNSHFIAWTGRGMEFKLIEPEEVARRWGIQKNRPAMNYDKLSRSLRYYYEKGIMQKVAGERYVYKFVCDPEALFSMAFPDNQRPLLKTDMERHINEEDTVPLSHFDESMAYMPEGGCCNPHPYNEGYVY
# Procedure, shortened: as §1
# ERF = molecular target: T6, ERF (Homo sapiens, UniProt P50548 1-548)
# T6 sequence: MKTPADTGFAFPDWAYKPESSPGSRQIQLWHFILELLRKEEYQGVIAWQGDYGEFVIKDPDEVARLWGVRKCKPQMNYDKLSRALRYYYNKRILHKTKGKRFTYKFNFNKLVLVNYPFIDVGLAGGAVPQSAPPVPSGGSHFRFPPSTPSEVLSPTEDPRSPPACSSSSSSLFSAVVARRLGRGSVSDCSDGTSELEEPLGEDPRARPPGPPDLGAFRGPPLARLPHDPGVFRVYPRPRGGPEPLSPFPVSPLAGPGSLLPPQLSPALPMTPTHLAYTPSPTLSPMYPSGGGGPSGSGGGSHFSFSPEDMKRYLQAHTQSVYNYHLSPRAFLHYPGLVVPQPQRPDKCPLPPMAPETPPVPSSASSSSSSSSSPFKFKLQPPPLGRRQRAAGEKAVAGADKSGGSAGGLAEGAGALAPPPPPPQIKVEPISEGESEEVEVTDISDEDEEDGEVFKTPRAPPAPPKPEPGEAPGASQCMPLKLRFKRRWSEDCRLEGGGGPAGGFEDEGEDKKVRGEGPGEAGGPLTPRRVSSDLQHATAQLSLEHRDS
# Procedure, shortened: as §1
# ETV3L = molecular target: T7, ETV3L (Homo sapiens, UniProt Q6ZN32 1-361)
# T7 sequence: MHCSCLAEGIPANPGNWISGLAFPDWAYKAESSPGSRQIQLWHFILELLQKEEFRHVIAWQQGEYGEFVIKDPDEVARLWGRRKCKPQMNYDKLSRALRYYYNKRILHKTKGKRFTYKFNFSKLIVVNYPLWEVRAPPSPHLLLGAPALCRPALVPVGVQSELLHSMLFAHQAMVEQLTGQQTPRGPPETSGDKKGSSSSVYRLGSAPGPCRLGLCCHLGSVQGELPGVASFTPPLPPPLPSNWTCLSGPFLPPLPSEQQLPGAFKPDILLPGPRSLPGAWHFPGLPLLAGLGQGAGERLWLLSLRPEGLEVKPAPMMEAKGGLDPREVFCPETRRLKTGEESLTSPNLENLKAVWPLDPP
# Procedure, shortened: as §1
# ETS2 = molecular target: T8, ETS2 (Homo sapiens, UniProt P15036 1-469)
# T8 sequence: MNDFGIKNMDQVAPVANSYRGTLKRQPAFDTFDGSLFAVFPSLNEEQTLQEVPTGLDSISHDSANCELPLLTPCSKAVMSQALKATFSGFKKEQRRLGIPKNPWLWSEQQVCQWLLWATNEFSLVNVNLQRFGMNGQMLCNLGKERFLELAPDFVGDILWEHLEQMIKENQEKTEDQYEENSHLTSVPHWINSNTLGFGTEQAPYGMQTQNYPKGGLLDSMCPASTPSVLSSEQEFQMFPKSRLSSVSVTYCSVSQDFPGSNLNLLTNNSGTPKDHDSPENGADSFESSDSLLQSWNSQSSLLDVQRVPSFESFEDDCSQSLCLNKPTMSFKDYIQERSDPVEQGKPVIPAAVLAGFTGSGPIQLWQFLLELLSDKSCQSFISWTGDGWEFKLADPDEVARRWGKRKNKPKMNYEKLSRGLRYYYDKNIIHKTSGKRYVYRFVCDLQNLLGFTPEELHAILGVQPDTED
# Procedure, shortened: as §1
# SPDEF = molecular target: T9, SPDEF (Homo sapiens, UniProt O95238 1-335)
# T9 sequence: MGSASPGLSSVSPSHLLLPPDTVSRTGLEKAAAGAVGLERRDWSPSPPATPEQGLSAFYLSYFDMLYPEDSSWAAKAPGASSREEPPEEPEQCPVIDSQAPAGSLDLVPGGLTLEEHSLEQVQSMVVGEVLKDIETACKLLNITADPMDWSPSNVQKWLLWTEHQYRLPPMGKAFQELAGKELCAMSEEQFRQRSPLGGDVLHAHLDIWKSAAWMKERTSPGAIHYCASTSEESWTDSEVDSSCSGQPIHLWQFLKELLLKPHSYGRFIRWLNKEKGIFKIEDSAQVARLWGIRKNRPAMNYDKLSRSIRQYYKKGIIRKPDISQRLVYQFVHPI
# Procedure, shortened: as §1
# ETV7 = molecular target: T10, ETV7 (Homo sapiens, UniProt Q9Y603 1-341)
# T10 sequence: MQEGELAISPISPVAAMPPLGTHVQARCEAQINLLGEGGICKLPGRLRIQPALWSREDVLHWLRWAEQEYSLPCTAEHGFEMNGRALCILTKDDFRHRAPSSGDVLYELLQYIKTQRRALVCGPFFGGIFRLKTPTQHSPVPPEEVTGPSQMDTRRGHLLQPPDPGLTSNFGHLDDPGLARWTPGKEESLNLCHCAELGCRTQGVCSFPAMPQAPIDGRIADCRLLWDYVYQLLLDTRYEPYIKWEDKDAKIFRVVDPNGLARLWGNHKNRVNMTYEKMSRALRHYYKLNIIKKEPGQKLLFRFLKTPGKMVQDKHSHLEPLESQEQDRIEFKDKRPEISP
# Procedure, shortened: as §1
# ETV3 = molecular target: T11, ETV3 (Homo sapiens, UniProt P41162-2 1-143)
# T11 sequence: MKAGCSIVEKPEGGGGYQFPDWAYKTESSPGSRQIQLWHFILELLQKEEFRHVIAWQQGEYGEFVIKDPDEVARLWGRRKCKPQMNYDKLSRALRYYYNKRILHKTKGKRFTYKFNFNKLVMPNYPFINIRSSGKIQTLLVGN
# Procedure, shortened: as §1
# ETV6 = ETV6 (Homo sapiens, UniProt P41212 1-452)
# Sequence of ETV6 (P41212 whole entry): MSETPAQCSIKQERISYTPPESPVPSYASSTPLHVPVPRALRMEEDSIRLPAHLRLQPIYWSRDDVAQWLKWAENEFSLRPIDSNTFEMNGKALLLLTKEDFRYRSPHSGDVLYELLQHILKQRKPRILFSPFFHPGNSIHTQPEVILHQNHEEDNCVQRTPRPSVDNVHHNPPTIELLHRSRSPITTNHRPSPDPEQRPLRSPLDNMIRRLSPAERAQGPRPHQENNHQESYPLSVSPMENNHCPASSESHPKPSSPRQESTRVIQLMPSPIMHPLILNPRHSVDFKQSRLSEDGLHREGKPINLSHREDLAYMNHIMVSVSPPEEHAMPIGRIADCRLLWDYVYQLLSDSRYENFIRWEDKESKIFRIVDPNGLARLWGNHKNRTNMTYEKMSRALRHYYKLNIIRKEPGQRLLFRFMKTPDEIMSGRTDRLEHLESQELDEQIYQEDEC
# Procedure, shortened: as §1
sequence,measurement,setting,value
TGTTGT,binding signal,ELK1,"1.15 fold enrichment (6-mer frequency, TF over GST control)"
same,binding signal,ERG,"1.08 fold enrichment (6-mer frequency, TF over GST control)"
same,binding signal,ELF1,"1.13 fold enrichment (6-mer frequency, TF over GST control)"
same,binding signal,EHF,"1.09 fold enrichment (6-mer frequency, TF over GST control)"
same,binding signal,SPIB,"1.12 fold enrichment (6-mer frequency, TF over GST control)"
same,binding signal,FEV,"1.11 fold enrichment (6-mer frequency, TF over GST control)"
same,binding signal,ETV5,"1.08 fold enrichment (6-mer frequency, TF over GST control)"
same,binding signal,ELF4,"1.11 fold enrichment (6-mer frequency, TF over GST control)"
same,binding signal,ELK4,"1.24 fold enrichment (6-mer frequency, TF over GST control)"
same,binding signal,ETV1,"1.2 fold enrichment (6-mer frequency, TF over GST control)"
same,binding signal,ERF,"1.02 fold enrichment (6-mer frequency, TF over GST control)"
same,binding signal,ETV3L,"1.15 fold enrichment (6-mer frequency, TF over GST control)"
same,binding signal,ETS2,"1.05 fold enrichment (6-mer frequency, TF over GST control)"
same,binding signal,SPDEF,"1.21 fold enrichment (6-mer frequency, TF over GST control)"
same,binding signal,ETV7,"1.14 fold enrichment (6-mer frequency, TF over GST control)"
same,binding signal,ETV3,"1.14 fold enrichment (6-mer frequency, TF over GST control)"
same,binding signal,ETV6,"1.11 fold enrichment (6-mer frequency, TF over GST control)"
